Compound activity: PubChem, National Center for Advancing Translational Sciences (NCATS)
Hits are enriched below; roughly 7.2% of the tested compounds scored in any of these assays.
HEK293 cAMP cs: counter-screen for TSHR agonists: cAMP increase in parental HEK293; parental HEK293 CNG cAMP sensor, membrane potential fluorescence; Potency, µM (series often up to 57.1 µM), without a hit: top-dose activation, actives largely listed as activators; 2.5% of 73,000 active; also: % of control where 0% means no effect; nearly all actives have a fitted effect of over 55% in size
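Counterscreen for endogenous-receptor signalling: CNG-channel HEK 293 cells report cAMP rise by membrane depolarization. After 60 min dye equilibration with 100 uM RO 20-1724, compounds incubated 30 min before bottom-read fluorescence at 590 nm.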
Tau filament bind: binds recombinant human tau filaments. Potency, µM (series often up to 57.1 µM), for the others: at the top dose activity change, negative = inhibition. recombinant tau filaments, thioflavin S fluorescence, 15 h; filaments grown with octadecylsulfate alongside compound. 2% of 71,000 active;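 also: % is scaled to controls: 0 for no effect and ±100 for the full control effect; actives lower thioflavin S fluorescence by blocking filaments or displacing dye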
Target sequence (P10636 whole entry, looked up): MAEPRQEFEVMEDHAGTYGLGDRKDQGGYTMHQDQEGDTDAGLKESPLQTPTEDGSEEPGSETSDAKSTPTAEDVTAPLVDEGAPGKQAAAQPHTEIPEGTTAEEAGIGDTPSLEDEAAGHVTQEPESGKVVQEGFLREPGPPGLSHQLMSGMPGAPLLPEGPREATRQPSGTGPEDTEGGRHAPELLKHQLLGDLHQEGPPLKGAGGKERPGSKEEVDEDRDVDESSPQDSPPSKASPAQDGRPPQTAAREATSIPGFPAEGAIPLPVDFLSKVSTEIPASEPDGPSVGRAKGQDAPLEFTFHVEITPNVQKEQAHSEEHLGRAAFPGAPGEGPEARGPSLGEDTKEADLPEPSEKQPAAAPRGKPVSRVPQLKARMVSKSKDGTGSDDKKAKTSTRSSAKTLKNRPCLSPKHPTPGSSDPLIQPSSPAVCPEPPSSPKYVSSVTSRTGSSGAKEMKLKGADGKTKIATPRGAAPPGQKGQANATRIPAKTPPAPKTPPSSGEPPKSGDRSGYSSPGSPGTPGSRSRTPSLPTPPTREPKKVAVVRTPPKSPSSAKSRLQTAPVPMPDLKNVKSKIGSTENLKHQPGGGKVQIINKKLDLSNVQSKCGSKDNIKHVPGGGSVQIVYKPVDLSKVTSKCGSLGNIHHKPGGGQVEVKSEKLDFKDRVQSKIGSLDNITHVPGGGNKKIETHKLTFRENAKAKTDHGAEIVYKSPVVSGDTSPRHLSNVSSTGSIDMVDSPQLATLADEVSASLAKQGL
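Recombinant tau protein (human, 1 uM final) plus 30 uM ODS in HEPES pH 7.4 with NaCl, DTT and thioflavine S. Compound present from the start; fluorescence at 510 nm after 15 h, 37 C.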
PK Bst: alters activity of Bacillus stearothermophilus pyruvate kinase; purified pyruvate kinase, luminescence ATP production; ribose 5-phosphate activator present at AC10; 1.2% of 51,000 active; Potency, µM; AID 361; in the data active = potency below about 11 µM; inconclusive = mostly about 12 µM to 25 µM;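 the screen sought inhibitors and activators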;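 also: scaled between full activation by ribose 5 phosphate and full inhibition by luteolin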
Luciferase inh: inhibitors of firefly luciferase | 2.2% of 72,000 active | P08659 | purified firefly luciferase, luminescence, 8 min | Potency, µM (series often up to 57.1 µM), for the others: at the highest dose activity change, negative = inhibition, usual class: inhibitors; also: % is scaled to controls: 0 for no effect and ±100 for the full control effect; nearly all actives have a fitted effect of over 40% in size
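Compounds were tested as concentration series (qHTS) against purified P. pyralis luciferase with luciferin and 10 uM ATP in 50 mM imidazole pH 7.2, 50 mM KCl, 7 mM MgCl2, 0.01% Tween 20, 0.05% BSA. Luminescence was read after 8 min at ambient temperature.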
TSHR ag: activates the human thyroid stimulating hormone receptor; P16473; HEK293-CNG-TSHR cells (CNG channel as cAMP sensor), membrane potential dye, cAMP; Potency, µM (doses to about 57.1 µM), without a hit: at the highest dose activation, most hits filed as activators; 0.48% of 73,000 active; AID 926; active = well fitted activation curve with a large enough effect in the main read-out, with a control signal flat, not every such curve was filed as active; inconclusive = small, poorly fitted or top-dose-only effect, or a change in a side signal; inactive = no such curve, though single readings can be large or run the other way; % of control where 0% means no effect;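 also: the control signal comes from parental cells without the receptor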
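HEK 293 cells stably expressing TSHR and a cAMP-gated CNG channel; parental CNG-only cells as counterscreen. Cells preloaded 60 min with membrane potential dye plus 100 uM RO 20-1724, then compound 30 min; fluorescence read at 590 nm.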
ERK AVP block: inhibitors of vasopressin-stimulated ERK signaling pathway | HEK293-V1b, vasopressin-stimulated pERK AlphaScreen | Potency, µM (top dose mostly 57.5 µM), inactives show at the highest dose activity, negative = inhibition, usual class: inhibitors | 0.99% of 72,000 active; also: % is scaled to controls: 0 for no effect and ±100 for the full control effect; nearly all actives have a fitted effect of over 55% in size
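HEK293 cells stably expressing V1b receptor, seeded overnight in 1% FBS, were treated with compounds for 30 min at 37C, then stimulated 5 min with 25 nM vasopressin; phospho-ERK read by AlphaScreen SureFire after lysis.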
Numbers without * were called inactive; [ ] = remark or other dose. Unless noted, calls follow the shape of the dose curve; as a rule, active = well fitted curve in the direction sought with a large enough effect; inconclusive = small, poorly fitted or top-dose-only effect, or another doubt; inactive = no such curve, though single readings can be large; an effect the other way counts as inactive or inconclusive. Potency is read from the fitted curve at half-maximal effect.

`COc1ccc(C(c2nnnn2Cc2cccs2)N2CCN(c3ccccc3F)CC2)cc1` (stereo not given) gave HEK293 cAMP cs 20µM*, Tau filament bind 0%, PK Bst >57, Luciferase inh 2%, TSHR ag inconclusive and ERK AVP block -15%.
`CCCCOc1[nH]c2nc(-c3ccco3)n(Cc3ccco3)c(=N)c2c1C#N` gave HEK293 cAMP cs 3%, Tau filament bind -1%, PK Bst 11*, Luciferase inh 2%, TSHR ag 6% and ERK AVP block 9%.
For Cc1cc(C)c2c(=O)n(CC(=O)N3CCC(N4CCCCC4)CC3)sc2n1 the results were HEK293 cAMP cs 4%, Tau filament bind -10%, Luciferase inh inconclusive, TSHR ag -5% and ERK AVP block 4%.
`CCOc1ccc2nc(N3CCOCC3)nc(C)c2c1` gave HEK293 cAMP cs 12%, Tau filament bind 83%, PK Bst inactive, Luciferase inh 16µM*, TSHR ag 2% and ERK AVP block 22%.
For COc1ccc(OC)c(CN2CCN(C(=O)c3cccs3)CC2)c1 the results were HEK293 cAMP cs 11%, Tau filament bind -6%, PK Bst >57, Luciferase inh 2%, TSHR ag 8% and ERK AVP block 12%.
For CC(C)(C)NS(=O)(=O)c1cccc2nsnc12 the results were HEK293 cAMP cs 13%, Tau filament bind -1%, PK Bst >57, Luciferase inh 4%, TSHR ag 0% and ERK AVP block 28%.
`CN(C)Cc1ccccc1-c1nc(NCc2ccccc2)c2ccccc2n1` gave HEK293 cAMP cs inconclusive, Tau filament bind 42%, Luciferase inh 0%[2.29 µM], TSHR ag inconclusive and ERK AVP block 28%.
`O=C(C1CC1)N1CCc2cc(Br)cc(S(=O)(=O)NCC3COc4ccccc4O3)c21` (stereo not given) gave HEK293 cAMP cs 16µM*, Tau filament bind 102%, PK Bst >57, Luciferase inh 1%, TSHR ag inconclusive and ERK AVP block -5%.
For COC(=O)NC(c1ccc2ccccc2c1)C(C(C)=O)C(=O)OC (stereo not given) the results were HEK293 cAMP cs 3%[11.4 µM], TSHR ag 12%[11.4 µM] and ERK AVP block 1%[11.5 µM].
C[C@@H]1C=C[C@](Cc2ccccc2)(C(=O)NCC2CC2)N1C(=O)c1ccccc1 was read as HEK293 cAMP cs 16µM*, Tau filament bind -14%, TSHR ag inconclusive and ERK AVP block 20%.
Screening c1ccc2c(c1)Cc1cc3ccccc3nc1-2 returned HEK293 cAMP cs 20µM*, Tau filament bind inconclusive, TSHR ag inconclusive and ERK AVP block 13µM*.
Screening CCOC(=O)Cn1c(CN2CC(C)OC(C)C2)nc2c1c(=O)n(C)c(=O)n2C (stereo not given) returned HEK293 cAMP cs 26%, Tau filament bind 19%, Luciferase inh -2% and TSHR ag 4µM*.
`CCCCn1c(=N)n(CC(O)COc2ccc(C)cc2)c2ccccc21` (stereo not given) gave HEK293 cAMP cs 16µM*, Tau filament bind 53%, PK Bst >57, Luciferase inh -3%, TSHR ag inconclusive and ERK AVP block -9%.
`CC(C)(C)C(=O)Nc1ccc(-c2cn3ccsc3n2)cc1` gave HEK293 cAMP cs inconclusive, Tau filament bind -6%, PK Bst 1.6*, Luciferase inh 1µM*, TSHR ag inconclusive and ERK AVP block 15%.
Screening CCCn1c(NC(=O)c2cccc(S(=O)(=O)N3CCCC3)c2)nc2ccccc21 returned HEK293 cAMP cs 16µM*, Tau filament bind 28%, PK Bst >57, Luciferase inh 2%, TSHR ag inconclusive and ERK AVP block inconclusive.
Cc1cc(C(=O)CSc2nc(N)cc(N)n2)c(C)n1CCc1ccc(F)cc1 was read as HEK293 cAMP cs inconclusive, Tau filament bind 20%, PK Bst >57, Luciferase inh -2%, TSHR ag inconclusive and ERK AVP block 13µM*.
Screening CS(=O)(=O)c1cccc(C(=O)NCc2ccccc2)c1 returned HEK293 cAMP cs -2%, Tau filament bind -4%, PK Bst >57, Luciferase inh 1%, TSHR ag 0% and ERK AVP block 29%.
Screening N#CCCn1c(=O)c(-c2cccs2)nc2cnc(Oc3cccc(Cl)c3)nc21 returned HEK293 cAMP cs -23%, Tau filament bind inactive, Luciferase inh 0%[11.4 µM], TSHR ag -11% and ERK AVP block -10%.
For CCNc1ncc2nc(-c3cn(C)c4ccccc34)c(=O)n(CCC#N)c2n1 the results were HEK293 cAMP cs -4%[2.29 µM], Tau filament bind 219%, Luciferase inh 0%[11.4 µM], TSHR ag 5% and ERK AVP block -7%.
For CCn1c(C(=O)N2CCCC(C(=O)NCCCc3ccccc3)C2)cc2sccc21 (stereo not given) the results were HEK293 cAMP cs inconclusive, Tau filament bind -10%, PK Bst >57, Luciferase inh 2%, TSHR ag inconclusive and ERK AVP block 16µM*.
`CC(=O)c1cccc(NC(=O)Nc2cc3sccc3n2C)c1` gave HEK293 cAMP cs 1%, Tau filament bind 3.2µM*, Luciferase inh -8%, TSHR ag -8% and ERK AVP block inconclusive.
Screening COc1ccc(CNc2ncnc3ccc(-c4ccoc4)cc23)c(OC)c1 returned HEK293 cAMP cs inconclusive, Tau filament bind 172%, Luciferase inh 0%[2.29 µM], TSHR ag inconclusive and ERK AVP block inconclusive.
`CC(=O)Oc1cc(-c2coc3cc(OC(C)=O)c(OC(C)=O)c(OC(C)=O)c3c2=O)cc(OC(C)=O)c1OC(C)=O` gave ERK AVP block -2%.
Screening O=C1CC(c2ccccc2)Cc2nc(NCc3ccco3)ncc21 (stereo not given) returned HEK293 cAMP cs 19%, Tau filament bind -4%, PK Bst 5.2*, Luciferase inh 3.2µM*, TSHR ag 19% and ERK AVP block inconclusive.
O=C(O)CCCCCC[C@@H]1C(=O)NC(=O)N1CC[C@@H](O)C1CCCCC1 was read as HEK293 cAMP cs 2µM*, Tau filament bind -1%, Luciferase inh -3% and TSHR ag inconclusive.
Cc1ccc(C(=O)Nc2cccc(C(=O)O)c2)cc1S(=O)(=O)N1CCCCC1 was read as HEK293 cAMP cs 16%[11.4 µM], Tau filament bind 3%[11.4 µM], Luciferase inh 13µM*, TSHR ag 0%[11.4 µM] and ERK AVP block -20%.
C#CCCCO/N=C1/[C@H]2O[C@@H]2[C@@H](O)[C@H]2[C@H]1CCn1c(=O)n(-c3ccccc3)c(=O)n12 was read as HEK293 cAMP cs 7%[11.4 µM], Luciferase inh 0%[11.4 µM], TSHR ag -1%[11.4 µM] and ERK AVP block 11%[11.5 µM].
`COc1ccc(-c2nc(-c3cccc(C)c3)no2)cc1OC` gave HEK293 cAMP cs 17%, Tau filament bind 200%, PK Bst >57, Luciferase inh -12% and ERK AVP block -24%.
